Compound activity: PubChem, National Center for Advancing Translational Sciences (NCATS)
NS1 inh: blocks influenza NS1 protein function | Potency, µM (top dose mostly 46.1 µM) | 270,000 compounds, 0.4% hits; calls by dose curve; further: actives are rising curves; nearly all actives have a fitted effect of over 50% in size
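S. cerevisiae expressing influenza A NS1, grown in glucose, washed, then diluted 1:100 into pH 6.0 -URA galactose medium with 23 nl compound. Growth recovery read as OD600; NS1-free strain serves as control.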
Cruzain inh Det: blocks cruzain activity in presence of Triton detergent | purified cruzain, Z-FR-AMC fluorescence, 0.01% Triton | Potency, µM, most hits filed as inhibitors | 200,000 compounds, 0.43% hits | AID 1478; further: nearly all actives have a fitted effect of over 40% in size
Target sequence (P25779 123-467 limits assumed): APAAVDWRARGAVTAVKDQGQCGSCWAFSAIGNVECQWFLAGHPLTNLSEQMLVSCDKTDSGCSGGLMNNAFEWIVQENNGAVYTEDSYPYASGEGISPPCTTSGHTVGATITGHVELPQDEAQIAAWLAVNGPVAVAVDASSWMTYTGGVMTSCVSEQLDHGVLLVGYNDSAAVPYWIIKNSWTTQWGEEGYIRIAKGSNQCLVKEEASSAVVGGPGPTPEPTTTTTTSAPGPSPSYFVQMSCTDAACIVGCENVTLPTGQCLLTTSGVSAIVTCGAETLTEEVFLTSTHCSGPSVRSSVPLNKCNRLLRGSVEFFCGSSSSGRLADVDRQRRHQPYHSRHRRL
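In this qHTS format, compounds are incubated with 1.5 nM cruzain for 15 min at room temperature before 2 uM Z-FR-AMC is added. Release of AMC is followed at 360/450 nm, and progress is taken as the 60 s fluorescence difference.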
Cruzain noTriton: blocks cruzain activity in detergent-free assay; P25779; purified cruzain, Z-FR-AMC fluorescence, no detergent; Potency, µM, usual class: inhibitors; 200,000 compounds, 2.3% hits; AID 1476; further: nearly all actives have a fitted effect of over 40% in size
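Detergent-free condition (0.00005% Triton X-100) in acetate buffer pH 5.5 with DTT. 1.5 nM enzyme and compound were pre-mixed 15 min, then 2 uM Z-FR-AMC substrate added; reaction progress from fluorescence change between first and third reads (60 s).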
Hits are given with their value; 0 = inactive; ? = inconclusive; - = no result given. The full list was thinned out, with hits kept by preference. Unless noted, the call rests on the fitted dose curve; in most records, active means well fitted curve in the direction sought with a large enough effect; inconclusive means small, poorly fitted or top-dose-only effect, or another doubt; inactive means no such curve, though single readings can be large; an effect the other way counts as inactive or inconclusive.

SMILES	NS1 inh	Cruzain inh Det	Cruzain noTriton
Cc1nnc(NC(=O)c2c(-c3ccccc3)noc2C)s1	0	0	0
CCOC(=O)c1ccc(NC(=O)c2ccc3c(c2)c(C)c(C)n3Cc2ccc(F)cc2)cc1	-	0	7.9µM
CCc1nnc(NC(=O)c2ccc(-c3cccc(C(F)(F)F)c3)o2)s1	0	0	13µM
COc1cccc(CNC(=O)c2ccc(S(=O)(=O)N3CCCC3)cc2)c1	0	0	0
COc1ccc(NC(=O)Cn2c(=O)n(Cc3ccccc3)c(=O)c3sc4ccccc4c32)cc1	-	0	0
Cc1ccc(NC(=O)Cn2c(=O)n(CCC(=O)NCCc3ccccc3)c(=O)c3ccccc32)cc1	-	0	0
CC(C)CC(NC(=O)C1CCCN1C(=O)OC(C)(C)C)C(=O)NCC(N)=O (stereo not drawn)	0	0	0
Cc1cc2c([nH]c3ccccc32)c(C)n1	0	-	-
Oc1ccc(N=C/C=C/c2ccc(Br)cc2)cc1-c1nc2ccccc2s1	0	0	32µM
CCOC(=O)N1CCc2c(sc3c2c(=O)n(Cc2ccccc2)c(=O)n3Cc2cccc(Cl)c2)C1	-	0	7.9µM
CC(C)[C@]1(O)[C@@H](OC(=O)c2ccc[nH]2)[C@]2(O)[C@@]3(C)C[C@@]4(O)O[C@@]5([C@H](O)[C@@H](C)CC[C@]35O)[C@]2(O)[C@]41C	0	0	0
Cc1cc(C)cc(OCCSc2nc3ccc(NC(=O)c4cccs4)cc3s2)c1	-	0	20µM
Cc1cccc(N2C(=O)C(CC(=O)Nc3ccc(F)cc3)N(C3CCCC3)C2=O)c1 (stereo not drawn)	-	0	0
CCOC(=O)c1cnc2cc(-c3ccc(Cl)cc3)nn2c1N	0	0	10µM
O=C(Nc1ccc(Cl)cc1)C1CCN(S(=O)(=O)c2ccc(Br)s2)CC1	-	0	0
COC(=O)c1c(Oc2ccc(OC)cc2)nnc(-c2ccccc2)c1-c1ccccc1	-	0	0
O=C(/C=C/Nc1ccc([N+](=O)[O-])cc1)c1ccc(Br)cc1	0	0	20µM
CCNC(=O)[C@H]1O[C@@H](n2cnc3c(N)ncnc32)[C@H](O)[C@H]1O	0	0	0
COc1ccc(NC(=O)Cn2nnc(C(=O)Nc3ccc(C)c(F)c3)c2N)cc1Cl	-	0	0
CC(C)(C)Nc1oc(-c2ccccc2)nc1-c1ccccc1F	-	0	0
Cc1cc(C)nc(SCC(=O)Nc2nc(-c3ccccc3)c(-c3ccccc3)o2)n1	0	0	?
CC(C)(C)C(=O)NC(=S)Nc1cc(C(F)(F)F)ccc1N1CCOCC1	0	0	0
O=C1c2ccccc2-c2cc([N+](=O)[O-])c([N+](=O)[O-])cc21	0	0	0
